Laboratory results as given in PubChem BioAssay AID1650 (Southern Research Specialized Biocontainment Screening …, 2009).
Potency and affinity values are given separately. Calls of active or inactive are those of the source. Entries that show only a call come without a potency. The rule behind the calls is not given here.

Assay: host cell cytotoxicity of antiviral hits, dose response, cytotoxicity control for West Nile virus antiviral project, secondary assay (AID 1650)
Conditions: Mammalian host cell viability, cytotoxicity counter-screen; series mostly up to 10 µM

| Compound | outcome |
| --- | --- |
| N#CC(C(=O)NC1CCCCC1)c1nc2ccccc2nc1N1CCN(c2ccc(F)cc2)CC1 (stereo unspecified) | inactive |
| Cc1ccc(NC2=C/C(=N/S(=O)(=O)c3cccs3)c3ccccc3C2=O)cc1 | inactive |
| CCN(CC)CCCN1CC(O)=C(c2nc3ccccc3s2)C1=N | inactive |
| CN(C)CCCNc1ncnc2c1c(-c1ccccc1)cn2-c1ccccc1 | inactive |
| COc1cc(CNC(C)(C)CO)cc(Br)c1OCc1ccc(Cl)cc1Cl | inactive |
| Cc1cccc2c1NC(=O)/C2=C\C(=O)c1cccs1 | inactive |
| CCN(CC)CCCNC(=O)c1[nH]c2ccccc2c1Sc1ccc(Cl)cc1 | inactive |
| CC1CCN(c2nc3ccc(C(=O)NCCCN4CCCCC4)cc3s2)CC1 | inactive |
| O=[N+]([O-])c1ccc(COc2ccc(-c3[nH]ncc3-c3ccc(Cl)cc3)c(O)c2)cc1 | inactive |
| Cc1ccc(S(=O)(=O)NCc2ccc(C(=O)NCCCN3CCC(Cc4ccccc4)CC3)cc2)cc1 | inactive |
| Cc1cccn2c(=O)c3cc(C(=O)NCCN4CCOCC4)c(=N)n(Cc4ccc(F)cc4)c3nc12 | inactive |
| CC(=O)OCCCNc1cc(Sc2ccc(C)cc2)c2nonc2c1[N+](=O)[O-] | inactive |
| Cc1cccc(N(CC(=O)NCc2ccco2)C(=O)CCC(=O)Nc2ccccn2)c1C | inactive |
| COc1cc(C(=O)N/C(=C/c2ccc(F)cc2)C(=O)NC(C(=O)O)c2ccccc2)cc(OC)c1OC (stereo unspecified) | inactive |
| COc1cc(C(CCN2CCCC(C)C2)c2c(OC)cc(OC)c3c(-c4ccccc4)cc(=O)oc23)cc(OC)c1OC (stereo unspecified) | inactive |
| CCOC(=O)c1c(NC(=O)CN(C)C2CCN(C)CC2)sc(C(=O)Nc2ccccc2)c1C | inactive |
